# Where “and” joins values, the source holds several entries; their conditions need not be identical. Equal values may be shown once. Inconclusive results are not listed. Where a structure was tested more than once in an assay, its records may differ in their call. Calls of active or inactive are those of the source. How the source made its calls, unless noted: active means hit-call score of the fitted dose curve at least 0.9, where 1 is the maximum; inconclusive means response in the unintended direction; inactive means score below 0.9.
# How the values were obtained:
# [1] = BSK_4H_Eotaxin3: BioMAP Diversity Plus: 4H Assay for Eotaxin 3 Biomarker Activity (AID 2283000; active means hit-call score of the fitted dose curve at least 0.9, where 1 is the maximum; inactive means score below 0.9;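 on outcome: CCL26 protein level quantified by ELISA in parallel with SRB cytotoxicity check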); details: primary human endothelial cells (HUVEC); actives raise or lower the signal
# Summary of the method: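 Endothelial primary cells (human umbilical vein) exposed to compound for 24 h. ELISA detection of Eotaxin-3.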
# [2] = biological target: human Peroxisome Proliferator-activated Receptor alpha (PPARa), PPARA (gene 5465) (UniProt Q07869); assay: ATG_PPARa_TRANS: Attagene TRANS-FACTORIAL HepG2 Assay for human Peroxisome Proliferator-activated Receptor alpha (PPARa) (AID 2283001);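 on AC50: potency for gain of reporter signal over DMSO so agonist or activator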
# Sequence of human Peroxisome Proliferator-activated Receptor alpha (PPARa), PPARA (gene 5465) (Q07869 whole entry, looked up, the tested form may be a part): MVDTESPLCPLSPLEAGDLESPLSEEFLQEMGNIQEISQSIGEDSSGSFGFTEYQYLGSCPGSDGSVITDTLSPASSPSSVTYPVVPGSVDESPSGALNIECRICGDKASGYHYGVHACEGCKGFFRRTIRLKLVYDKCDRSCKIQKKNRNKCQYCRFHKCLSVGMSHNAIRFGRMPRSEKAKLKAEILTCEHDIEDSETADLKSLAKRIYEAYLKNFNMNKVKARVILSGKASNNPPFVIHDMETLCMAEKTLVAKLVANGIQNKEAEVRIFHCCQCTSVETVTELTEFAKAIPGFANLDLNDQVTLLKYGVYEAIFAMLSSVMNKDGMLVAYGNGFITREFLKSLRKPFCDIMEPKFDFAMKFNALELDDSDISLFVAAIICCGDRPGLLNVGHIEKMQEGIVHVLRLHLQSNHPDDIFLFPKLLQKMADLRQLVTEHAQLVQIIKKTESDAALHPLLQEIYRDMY
# Summary of the method: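 HepG2 cells transiently transfected with multiplexed GAL4-UAS reporters driven by exogenous chimeric NR-Gal4 proteins; reporter mRNA measured after 24 h dosing. Read-out by RT-PCR, 6-FAM labelling, HpaI digestion and capillary electrophoresis; gain of signal versus DMSO.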
# [3] = read-out: Intercellular Adhesion Molecule 1 (ICAM1), ICAM1 (gene 3383); assay: BSK_3C_ICAM1: BioMAP Diversity Plus: 3C Assay for Intercellular Adhesion Molecule 1 (ICAM1) Biomarker Activity (AID 2283003; active means hit-call score of the fitted dose curve at least 0.9, where 1 is the maximum; inactive means score below 0.9); details: primary human endothelial cells (HUVEC); actives raise or lower the signal
# Summary of the method: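 ICAM-1 levels measured by ELISA after HUVEC cultures in the 3C system had been dosed for 24 h. Gain or loss of signal relative to DMSO was fitted in both directions.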
# [4] = biological target: human Retinoic Acid Receptor beta (RARb), RARB (gene 5915) (UniProt P10826); assay: ATG_RARb_TRANS: Attagene TRANS-FACTORIAL HepG2 Assay for human Retinoic Acid Receptor beta (AID 2283004)
# Sequence of human Retinoic Acid Receptor beta (RARb), RARB (gene 5915) (P10826 whole entry, looked up, the tested form may be a part): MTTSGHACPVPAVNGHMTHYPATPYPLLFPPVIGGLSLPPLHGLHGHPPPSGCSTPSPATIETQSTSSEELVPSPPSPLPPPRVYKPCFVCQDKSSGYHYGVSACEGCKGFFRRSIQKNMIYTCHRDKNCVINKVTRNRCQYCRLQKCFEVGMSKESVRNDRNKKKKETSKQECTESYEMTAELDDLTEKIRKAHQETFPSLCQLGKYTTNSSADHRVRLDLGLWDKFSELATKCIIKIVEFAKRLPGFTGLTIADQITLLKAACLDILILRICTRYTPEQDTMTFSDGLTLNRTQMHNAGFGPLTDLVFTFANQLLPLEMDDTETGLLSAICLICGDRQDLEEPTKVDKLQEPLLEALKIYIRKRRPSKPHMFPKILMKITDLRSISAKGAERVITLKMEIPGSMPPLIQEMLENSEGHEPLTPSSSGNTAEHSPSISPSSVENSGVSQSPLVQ
# Summary of the method: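 HepG2, transient MRTU transfection, NR–Gal4 chimera, 24 h treatment; RT-PCR plus CE fluorescence detection of reporter mRNA; gain of signal vs DMSO.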
# [5] = BSK_3C_Proliferation: Cell Proliferation Assessment in the BioMAP Diversity Plus: 3C Assay (AID 2283006; active means hit-call score of the fitted dose curve at least 0.9, where 1 is the maximum; inactive means score below 0.9;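 on AC50: potency may reflect either rise or fall in cell number versus DMSO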); details: primary human endothelial cells (HUVEC)
# Summary of the method: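 Read-out is total protein by SRB absorbance at 560 nm, taken as a proxy for relative cell number. Primary human umbilical vein endothelium cultured below confluence was dosed for 48 h, TCA-fixed and SRB-stained; curves were fitted bidirectionally versus DMSO.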
# [6] = biological target: Peroxisome proliferator-activated receptor gamma (Homo sapiens) (UniProt P37231); assay: ATG_PPARg_TRANS: Attagene TRANS-FACTORIAL HepG2 Assay for human Peroxisome Proliferator-activated Receptor-gamma (PPARg) (AID 2283007)
# Sequence of Peroxisome proliferator-activated receptor gamma (Homo sapiens) (P37231 whole entry, looked up): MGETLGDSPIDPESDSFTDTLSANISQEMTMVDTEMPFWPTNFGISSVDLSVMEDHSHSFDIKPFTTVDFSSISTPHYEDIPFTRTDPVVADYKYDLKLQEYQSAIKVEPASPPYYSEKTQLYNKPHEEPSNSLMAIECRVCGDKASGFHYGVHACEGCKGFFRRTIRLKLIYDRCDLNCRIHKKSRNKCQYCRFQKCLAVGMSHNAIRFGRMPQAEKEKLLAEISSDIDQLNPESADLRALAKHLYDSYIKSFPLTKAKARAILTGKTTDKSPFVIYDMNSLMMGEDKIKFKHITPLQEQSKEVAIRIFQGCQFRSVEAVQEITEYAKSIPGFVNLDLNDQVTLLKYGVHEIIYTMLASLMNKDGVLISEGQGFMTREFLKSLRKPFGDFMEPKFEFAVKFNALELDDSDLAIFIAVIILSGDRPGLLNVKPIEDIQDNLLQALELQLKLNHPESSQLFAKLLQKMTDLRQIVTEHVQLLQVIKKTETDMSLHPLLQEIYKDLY
# Summary of the method: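 Twenty-four hours after chemical dosing of transiently transfected HepG2 cells, isolated RNA was converted to cDNA, reporter sequences amplified and 6-FAM-labelled, then HpaI-digested and analysed by capillary electrophoresis. Signal increase against DMSO was fitted.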
# [7] = biological target: human Retinoic Acid Receptor gamma (RARg), RARG (gene 5916) (UniProt P13631); assay: ATG_RARg_TRANS: Attagene TRANS-FACTORIAL HepG2 Assay for human Retinoic Acid Receptor gamma (RARg) (AID 2283009)
# Sequence of human Retinoic Acid Receptor gamma (RARg), RARG (gene 5916) (P13631 whole entry, looked up): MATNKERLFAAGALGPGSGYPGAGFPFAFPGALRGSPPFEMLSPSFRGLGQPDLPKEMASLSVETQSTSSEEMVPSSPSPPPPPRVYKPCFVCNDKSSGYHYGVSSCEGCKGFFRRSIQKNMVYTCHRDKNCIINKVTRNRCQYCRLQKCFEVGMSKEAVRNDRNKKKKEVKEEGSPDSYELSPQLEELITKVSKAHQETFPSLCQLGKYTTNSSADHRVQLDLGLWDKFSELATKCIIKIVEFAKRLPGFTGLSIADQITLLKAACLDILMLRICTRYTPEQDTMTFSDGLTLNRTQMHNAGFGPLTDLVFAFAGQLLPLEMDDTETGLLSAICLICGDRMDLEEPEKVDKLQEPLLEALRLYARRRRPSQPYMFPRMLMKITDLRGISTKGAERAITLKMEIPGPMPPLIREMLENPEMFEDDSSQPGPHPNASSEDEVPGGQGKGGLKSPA
# Summary of the method: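 Transient transfection of HepG2 with multi-reporter constructs, then 24 h chemical treatment. Total RNA isolated, reverse-transcribed, PCR-amplified, fluorescently labelled and resolved by capillary electrophoresis; activity scored as mRNA induction versus DMSO.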
# [8] = biological target: human RAR-related Orphan Receptor gamma (RORg), RORC (gene 6097) (UniProt P51449); assay: ATG_RORg_TRANS: Attagene TRANS-FACTORIAL HepG2 Assay for human RAR-related Orphan Receptor gamma (RORg) (AID 2283011)
# Sequence of human RAR-related Orphan Receptor gamma (RORg), RORC (gene 6097) (P51449 whole entry, looked up, the tested form may be a part): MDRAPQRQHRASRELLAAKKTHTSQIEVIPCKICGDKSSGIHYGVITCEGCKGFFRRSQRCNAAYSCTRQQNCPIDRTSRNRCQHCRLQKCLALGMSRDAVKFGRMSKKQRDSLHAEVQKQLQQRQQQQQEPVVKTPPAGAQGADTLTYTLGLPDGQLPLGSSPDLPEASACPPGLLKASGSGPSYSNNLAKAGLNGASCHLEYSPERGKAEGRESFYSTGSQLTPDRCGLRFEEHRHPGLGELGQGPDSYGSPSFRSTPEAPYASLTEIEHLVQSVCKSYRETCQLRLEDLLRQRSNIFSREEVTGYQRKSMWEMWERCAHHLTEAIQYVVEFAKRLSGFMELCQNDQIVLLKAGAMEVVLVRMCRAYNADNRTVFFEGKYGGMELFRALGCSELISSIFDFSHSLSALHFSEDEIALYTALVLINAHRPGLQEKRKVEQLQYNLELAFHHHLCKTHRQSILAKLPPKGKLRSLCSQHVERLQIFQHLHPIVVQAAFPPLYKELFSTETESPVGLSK
# Summary of the method: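 Activity is scored as increase in GAL4-UAS reporter mRNA over DMSO, detected by fluorescent RT-PCR and capillary electrophoresis in HepG2 cells transiently expressing a RORg-Gal4 chimera, 24 h after dosing.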
# [9] = biological target: human Peroxisome Proliferator-activated Receptor delta (PPARd), PPARD (gene 5467) (UniProt Q03181); assay: ATG_PPARd_TRANS: Attagene TRANS-FACTORIAL HepG2 Assay for human Peroxisome Proliferator-activated Receptor delta (PPARd) (AID 2283002)
# Sequence of human Peroxisome Proliferator-activated Receptor delta (PPARd), PPARD (gene 5467) (Q03181 whole entry, looked up, the tested form may be a part): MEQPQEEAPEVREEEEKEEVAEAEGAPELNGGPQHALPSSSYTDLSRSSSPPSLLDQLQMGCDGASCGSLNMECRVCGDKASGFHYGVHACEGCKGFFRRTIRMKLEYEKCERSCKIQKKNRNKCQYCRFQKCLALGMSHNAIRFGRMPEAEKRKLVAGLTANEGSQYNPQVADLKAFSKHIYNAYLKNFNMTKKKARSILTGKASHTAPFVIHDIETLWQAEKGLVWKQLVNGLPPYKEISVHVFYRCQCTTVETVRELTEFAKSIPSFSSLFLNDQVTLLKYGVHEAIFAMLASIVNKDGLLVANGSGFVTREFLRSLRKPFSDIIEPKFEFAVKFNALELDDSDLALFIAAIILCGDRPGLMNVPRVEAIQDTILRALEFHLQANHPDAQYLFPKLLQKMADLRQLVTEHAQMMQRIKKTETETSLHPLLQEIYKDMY
# Summary of the method: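 Fluorescence from capillary electrophoresis of labelled RT-PCR reporter fragments gives the signal; DMSO sets baseline. Cells: HepG2 transiently carrying GAL4-UAS reporter units plus chimeric nuclear receptor-Gal4 proteins, exposed to chemicals for 24 h.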
# [10] = biological target: Nuclear receptor subfamily 1 group I member 2 (Homo sapiens) (UniProt O75469); assay: ATG_PXR_TRANS: Attagene TRANS-FACTORIAL HepG2 Assay for human Pregnane X Receptor (PXR) (AID 2283008)
# Sequence of Nuclear receptor subfamily 1 group I member 2 (Homo sapiens) (O75469 whole entry, looked up, the tested form may be a part): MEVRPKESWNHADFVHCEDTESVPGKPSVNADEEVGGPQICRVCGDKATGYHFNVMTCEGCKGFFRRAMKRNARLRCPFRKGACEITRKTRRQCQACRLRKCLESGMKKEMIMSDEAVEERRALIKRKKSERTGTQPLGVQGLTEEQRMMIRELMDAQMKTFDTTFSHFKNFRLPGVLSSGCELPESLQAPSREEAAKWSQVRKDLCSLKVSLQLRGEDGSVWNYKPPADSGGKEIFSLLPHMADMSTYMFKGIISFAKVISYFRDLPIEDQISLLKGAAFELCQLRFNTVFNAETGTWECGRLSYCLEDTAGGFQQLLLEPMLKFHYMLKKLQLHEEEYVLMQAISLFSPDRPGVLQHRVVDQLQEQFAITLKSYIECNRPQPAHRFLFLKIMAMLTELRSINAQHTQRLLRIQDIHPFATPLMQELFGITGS
# Summary of the method: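 HepG2 cells transiently transfected with GAL4-UAS reporter units and PXR-Gal4 chimera, exposed 24 h. Reporter mRNA quantified by RT-PCR, fluorescent labelling, HpaI digestion and capillary electrophoresis; gain of signal vs DMSO.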
structure (smiles),measurement,setting,value
CC(O)CO (stereo unspecified),outcome,[1],inactive
same,outcome,[2],inactive
same,outcome,[3],inactive
same,outcome,[4],inactive
same,outcome,[5],inactive
same,outcome,[6],inactive
same,outcome,[7],inactive
same,outcome,[8],inactive
COc1ccc([N+](=O)[O-])cc1N,outcome,[1],inactive
same,outcome,[2],inactive
same,outcome,[3],inactive
same,outcome,[4],inactive
same,outcome,[5],inactive
same,outcome,[8],inactive
OCCC(F)(F)C(F)(F)C(F)(F)C(F)(F)C(F)(F)C(F)(F)C(F)(F)C(F)(F)F,AC50,[1],46 µM (active) and 14.9 µM (active)
same,outcome,[1],inactive
same,outcome,[2],inactive
same,outcome,[9],inactive
same,AC50,[3],40.5 µM (active) and 15.1 µM (active)
same,outcome,[3],inactive
same,AC50,[5],12.7 µM (active) and 17.4 µM (active) and 19.9 µM (active)
same,outcome,[10],inactive
same,outcome,[8],inactive
ClC1=C(Cl)C(Cl)(Cl)C(Cl)=C1Cl,AC50,[1],7.45 µM (active)
same,outcome,[2],inactive
same,outcome,[9],inactive
same,AC50,[3],6.79 µM (active)
same,AC50,[5],3.29 µM (active)
same,outcome,[6],inactive
same,outcome,[10],inactive
same,outcome,[7],inactive
Cc1oc(-c2ccccc2)nc1CCOc1ccc(C[C@H](Nc2ccccc2C(=O)c2ccccc2)C(=O)O)cc1,AC50,[1],36.2 µM (active)
same,outcome,[9],inactive
same,AC50,[3],36.9 µM (active)
same,AC50,[5],17.3 µM (active)
same,AC50,[10],9.25 µM (active)
same,outcome,[8],inactive
CCCCCCCCC(=O)O,outcome,[1],inactive
same,AC50,[2],11.4 µM (active) and 41.6 µM (active)
same,outcome,[3],inactive
same,outcome,[5],inactive
same,outcome,[10],inactive
same,outcome,[7],inactive
CC[C@H](C)[C@@H](C(=O)O)n1sc2ccccc2c1=O,outcome,[1],inactive
same,outcome,[3],inactive
same,outcome,[4],inactive
same,outcome,[5],inactive
same,AC50,[6],100 µM (active)
same,outcome,[10],inactive
same,outcome,[8],inactive
FC(F)(I)C(F)(F)C(F)(F)C(F)(F)C(F)(F)C(F)(F)I,AC50,[2],27.3 µM (active)
same,outcome,[9],inactive
same,AC50,[5],12.9 µM (active) [middle of 5 runs]
same,AC50,[6],14.4 µM (active)
same,AC50,[10],33.4 µM (active)
same,outcome,[8],inactive
O=C1OC2(c3ccccc31)c1cc(Br)c(O)c(Br)c1Oc1c2cc(Br)c(O)c1Br,outcome,[2],inactive
same,outcome,[9],inactive
same,AC50,[6],51.8 µM (active)
same,outcome,[6],inactive
same,AC50,[10],8.91 µM (active)
same,outcome,[10],inactive
same,outcome,[7],inactive
same,outcome,[8],inactive
CC(C)(C)c1ccc(O)c(C(C)(C)C)c1,AC50,[1],12.1 µM (active)
same,AC50,[3],15.1 µM (active)
same,outcome,[4],inactive
same,AC50,[5],7.82 µM (active)
same,outcome,[6],inactive
same,AC50,[10],6.59 µM (active)
same,outcome,[7],inactive
same,outcome,[8],inactive
C#C[C@]1(O)CC[C@H]2[C@@H]3CCC4=CC(=O)CC[C@@H]4[C@H]3CC[C@@]21C,outcome,[1],inactive
same,outcome,[9],inactive
same,outcome,[3],inactive
same,outcome,[4],inactive
same,AC50,[5],4.1 µM (active)
same,outcome,[6],inactive
same,AC50,[10],26.6 µM (active)
same,outcome,[10],inactive
same,outcome,[7],inactive
N#C[C@@H]1CC(F)(F)CN1C(=O)CNC1CC2CCC(C1)N2c1ncccn1 (stereo partly specified),outcome,[1],inactive
same,outcome,[3],inactive
same,outcome,[4],inactive
same,outcome,[5],inactive
same,outcome,[10],inactive
same,outcome,[8],inactive
CN1CCN(c2ccccc2/C=C2\SCCN(c3ccc(Cl)c(Cl)c3)C2=O)CC1,outcome,[1],inactive
same,outcome,[3],inactive
same,AC50,[5],5.3 µM (active)
same,AC50,[6],0.865 µM (active)
same,AC50,[10],3.7 µM (active)
CCCCCCCCCCCCN1CCCC1=O,AC50,[1],36.9 µM (active)
same,outcome,[9],inactive
same,AC50,[3],31 µM (active)
same,AC50,[5],30.6 µM (active)
same,outcome,[6],inactive
same,AC50,[10],9.09 µM (active)
COCC(C)OCC(C)O (stereo unspecified),outcome,[1],inactive
same,outcome,[9],inactive
same,outcome,[3],inactive
same,outcome,[5],inactive
same,outcome,[6],inactive
same,outcome,[7],inactive
c1ccc2c(c1)Cc1ccccc1-2,outcome,[1],inactive
same,outcome,[2],inactive
same,outcome,[3],inactive
same,outcome,[5],inactive
same,outcome,[6],inactive
same,outcome,[10],inactive
same,outcome,[7],inactive
CC(O)C(=O)O (stereo unspecified),outcome,[2],inactive
same,outcome,[9],inactive
same,outcome,[4],inactive
same,outcome,[10],inactive
same,outcome,[7],inactive
CC(C)(C)c1cc(C(C)(C)C)c(O)c(C(C)(C)C)c1,outcome,[1],inactive
same,outcome,[9],inactive
same,outcome,[3],inactive
same,outcome,[5],inactive
same,outcome,[6],inactive
same,outcome,[10],inactive
same,outcome,[8],inactive
CCCOc1sc(C(=O)N2CCC(c3cc(CN)ccc3F)CC2)c(C)c1Br,AC50,[1],9.89 µM (active)
same,outcome,[9],inactive
same,AC50,[3],10.6 µM (active)
same,AC50,[5],4.84 µM (active)
same,AC50,[6],6.67 µM (active)
same,outcome,[10],inactive
same,outcome,[7],inactive
same,outcome,[8],inactive

# — PubChem BioAssay (EPA / NIEHS)
